28 compounds from PubChem BioAssay (NCI) can be followed below.

This is part of a sample that, as a whole, favours compounds with a hit. Of some 83,000 tested, about 20% had one in any assay.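 Compound tested at a single concentration for 48 hours in 96-well plates; a percent growth value below 10 was scored as active.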 Active and inactive are the calls of the source.

This assay deals with HL-60(TB) leukemia. In words: NCI-60 one-dose screen, 48 h (100 = growth as untreated, 0 = no growth, -100 = all killed). Particulars: 10 µM unless noted.
Turning to `COc1ccc(/C=C2\NC(=O)NC2=O)cc1O`, the growth was 102% (inactive).

With `C/C(=N\Nc1cccc(Cl)n1)c1ccccn1`, the growth is -9.92% (active).

`N#CCCc1ccc(O)cc1`: the growth was 95.6% (inactive).

`COc1ccc2c3c([nH]c2c1)C(=O)c1nc(C)ccc1C3=O`: the growth is 59% (inactive).

With `CC(=O)Nc1ccc(S(=O)(=O)N2C(=O)CCC2C(=O)Nc2ccc(Br)cc2)cc1` (stereo not drawn), the growth is 15.5% (inactive).

On to `O=C(Nc1ccc2ccccc2c1)c1cc2ccccc2cc1O`, for which the growth is 79.7% (inactive).

Consider `O=C(O)CCNS(=O)(=O)c1ccc(-c2ccccc2)cc1`, for which the growth was 188% (inactive).

Regarding `O=C(O)c1ccccc1C(=O)Nc1ccc(Cl)cc1`, the growth was 55% (inactive).

`COc1cc(C2Nc3ccccc3S2)cc(CN2CCOCC2)c1O` (stereo not drawn): the growth is 80.6% (inactive).

Consider `CC(=O)O[C@H]1CC[C@]2(C)[C@H]3CC=C4[C@@H]5CC(C)(C)CC[C@]5(C(=O)NCCNCCN)CC[C@@]4(C)[C@]3(C)CC[C@H]2C1(C)C`, for which the growth was -67.6% (active).

For `COc1cccc(-c2cc(-c3cc4ccccc4oc3=O)nc(N)n2)c1`, the growth is 101% (inactive).

For `Cc1nc2cc(-c3nn(C(C)C)c4ncnc(N)c34)ccc2o1`, the growth is 5.12% (active).

With `Nc1ccc2c(c1)/C(=N/O)c1cc([N+](=O)[O-])ccc1-2`, the growth is 64.1% (inactive).

Turning to `COc1nc(OC)nc(-c2cc(C(=O)c3ccc(Br)cc3)n3cc(C)cc(C)c23)n1`, the growth was 99% (inactive).

With `N#C/C(=C\c1ccc2c(c1)OCO2)n1nnc2ccccc21`, the growth is -10.9% (active).

With `CCCCCCCCCCCCNC(=S)N/N=C/c1ccc(Cl)c(Cl)c1`, the growth was 116% (inactive).

On to `CCC(C)Nc1ccc(N)cc1` (stereo not drawn), for which the growth was -9.29% (active).

With `C(=N/Nc1ncc(-c2cc3cc(-c4ccccc4)ccc3o2)s1)/c1cccs1`, the growth is 96.4% (inactive).

Consider `C#Cc1cccc(Oc2ccc(NC(=O)CCl)cc2)c1`, for which the growth is 0.122% [8.25 µM] (active).

`COc1ccc(OC)c(Nc2nnc(-c3ccc(Cl)cc3)o2)c1`: the growth was 94.8% (inactive).

As for `COc1cc(/C=N/NC(=O)c2cnn3c2NC(c2ccccc2)C3)cc(OC)c1OC` (stereo not drawn), the growth was 81.1% (inactive).

Turning to `COCc1c(-c2ccc(NC(=O)Nc3cc(C(F)(F)F)ccc3F)c(F)c2)c2c(N)ncnn2c1CN1CCOCC1`, the growth is -22% (active).

Take `COc1cc(C2CC(=O)Nc3n[nH]c(-c4ccccc4)c32)cc(OC)c1OC` (stereo not drawn): the growth was 39.1% (inactive).

`O=C1C=C(Nc2ccc([N+](=O)[O-])cc2)c2ccccc2C1=O`: the growth is 3.59% (active).

On to `c1ccc2cc(Cn3c[n+](Cc4ccc5ccccc5c4)c4ccccc43)ccc2c1`, for which the growth is -66.3% (active).

For `O=C(Nc1ccc(Cl)cc1)c1cc2cc(F)ccc2cc1O`, the growth was -4.75% (active).

In the case of `c1ccc(-c2nc3ccccc3s2)cc1`, the growth was 99.5% (inactive).

As for `Cc1nn(-c2cc(=O)[nH]c3ccccc23)c(N)c1C#N`, the growth is 102% (inactive).
